# High-throughput results from PubChem.
# Compounds with a hit are over-represented: about 22% of the library has one in this group of screens.
# Cycloheximide cs: counter-screen hit for Shiga toxin inhibitors, cycloheximide. AID 2314. cell reporter, cycloheximide protein synthesis inhibition counterscreen. max response, %. hit rate 12% among 300,000; in the data active = max response mostly above about 13%, no sharp cut-off; inactive = mostly below about 14%; also: read at 38.3 µM for the half of the compounds with a filed dose; 0% is about no effect
# Pf growth 48h: inhibits P. falciparum growth in the first generation, 48 h; P. falciparum luciferase growth in erythrocytes, 48 h; hit rate 5.9% among 310,000; Potency, µM (highest dose often 28.7 µM), without a hit: at the highest dose activity change, negative = inhibition, usual class: inhibitors; also: potency is read from the fitted curve at half-maximal effect; % is scaled to controls: 0 for no effect and ±100 for the full control effect
#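 Here the parasites carry a stable luciferase gene and grow inside erythrocytes in Albumax-based RPMI medium with compound for one erythrocytic cycle. Activity is scored as loss of luminescent signal.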
# Pf growth 96h: P. falciparum growth inhibition at 96 hours. hit rate 6.9% among 320,000. AID 504834. P. falciparum luciferase reporter growth, 96 h. Potency, µM (top dose mostly 28.7 µM), for inactives: at the top dose activity change, negative = inhibition, usual class: inhibitors; also: potency is read from the fitted curve at half-maximal effect; % is scaled to controls: 0 for no effect and ±100 for the full control effect
#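 Infected RBCs, 2% Hct / 0.05% parasitemia final; luciferase-reporter P. falciparum; cpd 96 h, 37 C, 5% CO2; luciferase detection reagent; luminescence.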
# LmPK inhibitor: blocks Leishmania mexicana pyruvate kinase activity. Q27686. purified LmPK, Kinase-Glo ATP luminescence, 1 h. Potency, µM (highest dose often 57.5 µM), inactives show at the highest dose activity change, negative = inhibition, most hits filed as inhibitors. hit rate 0.37% among 290,000. AID 1721; also: potency is read from the fitted curve at half-maximal effect; % is scaled to controls: 0 for no effect and ±100 for the full control effect
# Target sequence (Q27686 whole entry, looked up): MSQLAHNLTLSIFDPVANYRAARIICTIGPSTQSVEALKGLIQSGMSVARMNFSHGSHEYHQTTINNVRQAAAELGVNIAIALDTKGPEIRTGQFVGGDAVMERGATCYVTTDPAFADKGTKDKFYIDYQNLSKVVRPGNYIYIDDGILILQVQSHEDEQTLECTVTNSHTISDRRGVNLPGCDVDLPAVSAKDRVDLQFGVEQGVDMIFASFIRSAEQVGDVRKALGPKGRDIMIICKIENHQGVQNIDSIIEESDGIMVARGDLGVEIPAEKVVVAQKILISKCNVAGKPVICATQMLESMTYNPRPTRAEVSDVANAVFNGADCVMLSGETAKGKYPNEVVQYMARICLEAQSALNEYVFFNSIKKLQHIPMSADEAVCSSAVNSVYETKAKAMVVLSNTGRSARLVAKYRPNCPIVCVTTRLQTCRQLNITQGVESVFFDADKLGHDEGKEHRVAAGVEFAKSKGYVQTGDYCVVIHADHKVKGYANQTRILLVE
#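 In 50 mM imidazole pH 7.2 with 7 mM MgCl2, LmPK (0.1 nM) turned over PEP (0.5 mM) and ADP (0.1 mM) for 1 h at room temperature. Luciferase read-out of ATP.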
# Shiga toxin inh: Shiga toxin inhibition. Vero cells, Shiga toxin protein synthesis inhibition reporter. inhibition, % at 38.7 µM. hit rate 9.2% among 290,000; in the data active = inhibition mostly above about 28%, no sharp cut-off; inactive = mostly below about 43%; also: 0% is about no effect
# * hit, by the source's call; i = inactive; ? = inconclusive; / = not tested or not shown; ! = not confirmed by another sample. Unless noted, calls follow the shape of the dose curve; as a rule, active = well fitted inhibition curve with a large enough effect; inconclusive = small, poorly fitted or top-dose-only effect, or another doubt; inactive = no such curve, though single readings can be large or run the other way.
SMILES,Cycloheximide cs,Pf growth 48h,Pf growth 96h,LmPK inhibitor,Shiga toxin inh
O=C(Cn1c(=O)oc2ccccc21)Nc1ccc2c(c1)OCCO2,18*,24%,/,-2%,13
Cc1cccc(C)c1NC(=O)CN(C)C(=O)C1CCN(c2ncnc3sc(C)c(C)c23)CC1,/,?,7.4µM*,/,/
CCCc1c(C(=O)N/N=C/c2cccc(OCc3ccc(F)cc3)c2)nnn1-c1nonc1N,1,0%,3%,-2%,-12
Cc1ccc(OCC(=O)c2ccc(Cl)s2)c([N+](=O)[O-])n1,27,257%,11%,2%,43
CCSc1nnc(NC(=O)c2cccc(S(=O)(=O)N(C)c3ccc(C)cc3)c2)s1,-3,?,1%,2%,-12
Cc1ccc(N2CCN(S(=O)(=O)c3ccc4c(c3)oc(=O)n4C)CC2C)cc1 (centres undefined),-3,?,?,12%,3
CC1C(O)=C(c2nc3ccccc3[nH]2)C(=N)N1c1ccccc1 (centres undefined),24*,75%,-21%,1%,128*
Cc1ccc(C(=O)Nc2sc(C)c(C)c2C(=O)c2ccccc2)cc1,-3,11%,10%,-4%,-9
O=C(Nc1cc(C(F)(F)F)ccc1Cl)C(NCc1ccccc1)c1ccccc1 (centres undefined),-2,10µM*,9.3µM*,1%,-5
COc1cccc2c1Oc1ncccc1N(C(=O)CCC(=O)NCc1ccccc1F)C2,-2,-14%,12µM*,1%,-3
O=C(Nc1cccnc1)c1ccc(Oc2ccccc2)cc1,34*,135%,/,?,38*
COc1ccc(C2=NN(C(=O)c3cccs3)C(c3ccccc3O)C2)cc1 (centres undefined),26*,10µM*,?,-2%,87
c1ccc(COc2cccc(CNCc3cccs3)c2)cc1,24*,38%,?,0%,41
CN(C)c1ccc(Nc2ccc([N+](=O)[O-])cn2)cc1,34*,151%,-29%,0%,132*
O=C(CCCCCn1c(=S)[nH]c2ccccc2c1=O)N1CCC2(CC1)OCCO2,-2,8.3µM*,15%,-1%,-23
COc1ccc(/C=N/NC(=O)CNC(=O)c2ccc3c(c2)OCCO3)cc1OC,-1,18%,59%,-4%,-14
Cc1cccc(CN2C(=O)CSc3ccc(C(=O)NC4CC4)cc32)c1,-2,-20%,-29%,10%,-8
COc1ccc(C2=CSC3=C(C(=O)c4cccc(S(=O)(=O)N(C)C)c4)CCN23)cc1,3,/,8.3µM*,-4%,10
CCCCNC(=O)N1CCc2ccccc2C1,3,8%,-16%,0%,14
O=C(O)CSc1nc2ccc(C(=O)c3ccccc3)cc2[nH]1,-4,16%,?,-5%,-2
Cc1sc(NC(=O)c2ccccc2)c(C(=O)c2ccccc2)c1C,7,0%,12µM*,0%,-1
COc1ccccc1COC(=O)Nc1c(C)nn(C)c1Cl,-2,5%,-10%,-2%,-6
CC(=O)Nc1ccc(Nc2ccc([N+](=O)[O-])cn2)cc1,6,17%,?,-1%,37
O=C(Oc1ccc(Cl)c2ccccc12)N1CCCCC1,32*,/,?,-1%,72*
O=C(CSc1nnc(CNC(=O)c2c(F)cccc2Cl)o1)NCc1ccccc1,5,-10%,1%,-11%,-2
SMILES,Cycloheximide cs,Pf growth 48h,Pf growth 96h,LmPK inhibitor,Shiga toxin inh
CS(=O)(=O)NCCSc1cc(C(F)(F)F)nc2ccccc12,-1,-4%,1%,9%,-9
Cc1cccc(NC(=O)Nc2ccc(Br)cc2)n1,29*,106%,1%,3%,59*
CC1CC=CC2C1C(=O)N(Cc1ccccc1)C2c1ccc2ccccc2c1C=Cc1ccccc1 (centres undefined),6,/,/,/,9
O=C(Oc1ccc(Cl)c2cccnc12)N1CCCCC1,12,47%,142%,3%,35
Nc1nc(Cl)nc2c1ncn2[C@@H]1O[C@H](CO)[C@H](O)C1F (some centres undefined),/,-7%,-17%,/,/
CC(=O)Nc1c(C(N)=O)oc2ccc(Cl)cc12,-1,22%,0%,-1%,-15
CCOc1ccc2nc(N3CCCC(C(=O)NCCCN4CC(C)CC(C)C4)C3)sc2c1 (centres undefined),32*,?,?,2%,23
COc1ccc(CC(=O)Nc2ccc(-c3noc(-c4cc(OC)c(OC)c(OC)c4)n3)cc2)cc1,1,-15%,-19%,3%,10
COc1cccc(CNC(=O)C(=O)NCC2OCCCN2S(=O)(=O)c2cc(C)ccc2C)c1 (centres undefined),3,?,?,-1%,-6
COc1cccc(OC)c1C(=O)NC(=O)Nc1c(F)cc(F)cc1F,-2,?,?,-4%,2
COCC(=O)Nc1cc(C(=O)NCC(C)C)ccc1Cl,-2,12%,16%,-1%,1
CC(=O)Cn1nnc2sc3c(c2c1=O)CCC(C(C)(C)C)C3 (centres undefined),66*,240%,-12%,7%,88*
C[C@@H]1CC=C[C@H]2[C@H]1C(=O)N(Cc1ccccc1)[C@H]2c1ccc2ccccc2c1,-3,10µM*,3.7µM*,2%,-3
O=C(N/N=C/c1c(-c2ccccc2)[nH]c2ccccc12)c1cccnc1,27*,?,?,-1%,65*
c1ccc2nc(-c3ccc(-n4ccnc4)cc3)ccc2c1,35*,-70%,-34%,-1%,61*
Oc1c(Br)cc(Br)cc1/C=N/Nc1ccc(Cl)nn1,-2,?,?,2%,20
CC[C@@H]1C=C(C)C[C@H](C)C[C@H](OC)[C@H]2O[C@@](O)(C(=O)C(=O)N3CCCC[C@H]3C(=O)O[C@H](/C(C)=C/[C@@H]3CC[C@@H](O)[C@H](OC)C3)[C@H](C)[C@@H](O)CC1=O)[C@H](C)C[C@@H]2OC,-3,2.3µM*,2.6µM*,3%,15
c1ccc2c(Nc3nc4c(s3)CCCC4)cccc2c1,45*,-5%,151%,-3%,112*
Cc1ccc(S(=O)(=O)N(Cc2ccccc2)c2ccccc2C(=O)NCc2cccnc2)cc1,0,5.2µM*,20%,4%,-14
O=C(NC1=NCCS1)c1ccc(Cl)c(S(=O)(=O)N2CCCCCC2)c1,18*,-29%,-25%,2%,35
O=S(=O)(Cc1ccccc1)N1CCNCC1,-2,40%,1%,-3%,-8
Cc1cccc(Nc2nc(OCC#N)nc(N(C)C)n2)c1,-2,-179%,12µM*,-1%,0
COc1ccc2oc(=O)c(/C(N)=N/NC(=O)c3ccncc3)cc2c1,-3,16%,16%,-6%,-3
O=C1C2C(c3cccc(/C=C/c4ccccc4)c3)CC=CC2C(c2ccc(C(F)(F)F)cc2)N1Cc1ccccc1 (centres undefined),17,12µM*,9.3µM*,3%,54*!
Cc1cccc(NC(=O)Nc2ccccc2[N+](=O)[O-])n1,24*,50%,-7%,0%,14
S=C(NCc1ccco1)Nc1ccc(Cl)cc1,15*,43%,45%,-4%,16
